Source: article PMC10812921, “Transcriptional Coactivator BOB1 (OBF1, OCA-B) Modulates the Specificity of DNA Recognition by the POU-Domain Factors OCT1 and OCT2 in a Monomeric Configuration”

Assays:
POU1 (OCT1 POU domain) = POU1 (OCT1 POU domain) (human, UniProt P14859 260-458); assay: EMSA-SELEX-seq; no BOB1; 20 mM Tris-HCl pH 7.6, 140 mM NaCl, 10% glycerol, 0.5 mM EDTA, 0.05% Triton X-100, 0.1 mg/mL BSA, 0.1 mg/mL poly(dI-dC), 5 mM DTT, room temperature, 20 min; high values mean tight binding; conditions: protein: recombinant; dsDNA, one strand shown
Outline: (§1)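 Binding preference means the percentage of sequenced 8-mers matching a motif pattern. Tagged POU-domain proteins (30 ng), expressed in E. coli BL21, purified under denaturing conditions and renatured, were mixed with 300 ng of a PCR-amplified double-stranded random 35-nt library, with or without 28 ng coactivator protein, for 20 min at RT in 20 μL Tris–HCl pH 7.6 binding buffer. Selection was repeated over four rounds of excising complex bands from native 6% PAGE, eluting and PCR amplification, followed by Illumina sequencing.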

POU2 (OCT2 POU domain) = biological target: T1, POU2 (OCT2 POU domain) (human, UniProt P09086 175-386); assay: as above; conditions: protein: recombinant; dsDNA, one strand shown
T1 sequence: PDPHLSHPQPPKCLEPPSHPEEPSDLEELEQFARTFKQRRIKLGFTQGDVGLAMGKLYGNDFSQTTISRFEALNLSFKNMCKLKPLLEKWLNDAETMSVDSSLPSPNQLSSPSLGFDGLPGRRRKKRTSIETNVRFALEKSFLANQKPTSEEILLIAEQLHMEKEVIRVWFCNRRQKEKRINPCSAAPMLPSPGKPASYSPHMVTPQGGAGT
Outline: as §1

[1] = biological target: POU1 (OCT1 POU domain);BOB1 (OBF1, OCA-B) (human;human, UniProt P14859;Q16633 260-458;1-256, |); assay: EMSA-SELEX-seq; with BOB1 (ternary complex band); 20 mM Tris-HCl pH 7.6, 140 mM NaCl, 10% glycerol, 0.5 mM EDTA, 0.05% Triton X-100, 0.1 mg/mL BSA, 0.1 mg/mL poly(dI-dC), 5 mM DTT, room temperature, 20 min; high values mean tight binding; conditions: protein: recombinant;recombinant; copies: 1;1; dsDNA, one strand shown
Outline: as §1

[2] = biological target: T2, POU2 (OCT2 POU domain);BOB1 (OBF1, OCA-B) (human;human, UniProt P09086;Q16633 175-386;1-256, |); assay: as above; conditions: protein: recombinant;recombinant; copies: 1;1; dsDNA, one strand shown
T2 sequence 1: T1 sequence
T2 sequence 2: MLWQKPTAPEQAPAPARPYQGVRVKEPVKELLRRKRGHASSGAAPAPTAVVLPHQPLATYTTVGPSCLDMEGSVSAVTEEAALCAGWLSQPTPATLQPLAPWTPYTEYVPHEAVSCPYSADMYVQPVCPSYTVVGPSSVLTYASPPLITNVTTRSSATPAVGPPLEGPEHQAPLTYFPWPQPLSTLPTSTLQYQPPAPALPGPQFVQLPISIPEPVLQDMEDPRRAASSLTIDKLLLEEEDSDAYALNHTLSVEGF
Outline: as §1

POU1 (OCT1 POU domain), sequence (P14859 260-458): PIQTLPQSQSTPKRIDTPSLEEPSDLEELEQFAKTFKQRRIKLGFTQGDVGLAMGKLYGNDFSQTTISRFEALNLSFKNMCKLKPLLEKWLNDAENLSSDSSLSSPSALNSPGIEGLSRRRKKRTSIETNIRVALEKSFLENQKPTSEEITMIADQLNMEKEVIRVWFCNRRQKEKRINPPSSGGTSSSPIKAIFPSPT

| Sequence | binding signal (POU1 (OCT1 POU domain)) | binding signal (POU2 (OCT2 POU domain)) | binding signal [1] | binding signal [2] |
| --- | --- | --- | --- | --- |
| AATCGAAT | 0.087 % of ANNNNAAN 8-mers | 0.0926 % of ANNNNAAN 8-mers | 0.078 % of ANNNNAAN 8-mers | 0.0916 % of ANNNNAAN 8-mers |
| AACATAAA | 0.101 % of ANNNNAAN 8-mers | 0.125 % of ANNNNAAN 8-mers | 0.0527 % of ANNNNAAN 8-mers | 0.0627 % of ANNNNAAN 8-mers |
| ATTCTAAA | 0.0946 % of ANNNNAAN 8-mers | 0.123 % of ANNNNAAN 8-mers | 0.0542 % of ANNNNAAN 8-mers | 0.0726 % of ANNNNAAN 8-mers |
| AGTGAAAA | 0.0698 % of ANNNNAAN 8-mers | 0.0685 % of ANNNNAAN 8-mers | 0.0956 % of ANNNNAAN 8-mers | 0.0685 % of ANNNNAAN 8-mers |
| AGGCCAAC | 0.0107 % of ANNNNAAN 8-mers | 0.0115 % of ANNNNAAN 8-mers | 0.0113 % of ANNNNAAN 8-mers | 0.0157 % of ANNNNAAN 8-mers |
| ACCGAAAG | 0.0137 % of ANNNNAAN 8-mers | 0.0144 % of ANNNNAAN 8-mers | 0.0164 % of ANNNNAAN 8-mers | 0.0149 % of ANNNNAAN 8-mers |
| AGTTTAAA | 0.0881 % of ANNNNAAN 8-mers | 0.0938 % of ANNNNAAN 8-mers | 0.0808 % of ANNNNAAN 8-mers | 0.0751 % of ANNNNAAN 8-mers |
| ACGAGAAT | 0.0492 % of ANNNNAAN 8-mers | 0.0547 % of ANNNNAAN 8-mers | 0.0347 % of ANNNNAAN 8-mers | 0.0553 % of ANNNNAAN 8-mers |
| ACTTAAAC | 0.0336 % of ANNNNAAN 8-mers | 0.046 % of ANNNNAAN 8-mers | 0.0277 % of ANNNNAAN 8-mers | 0.0355 % of ANNNNAAN 8-mers |
| AGGGCAAC | 0.0214 % of ANNNNAAN 8-mers | 0.0219 % of ANNNNAAN 8-mers | 0.0172 % of ANNNNAAN 8-mers | 0.0173 % of ANNNNAAN 8-mers |
| AAAATAAC | 0.0782 % of ANNNNAAN 8-mers | 0.0696 % of ANNNNAAN 8-mers | 0.0816 % of ANNNNAAN 8-mers | 0.0735 % of ANNNNAAN 8-mers |
| AGATTAAC | 0.0885 % of ANNNNAAN 8-mers | 0.0863 % of ANNNNAAN 8-mers | 0.0414 % of ANNNNAAN 8-mers | 0.0495 % of ANNNNAAN 8-mers |
| AACTCAAG | 0.0194 % of ANNNNAAN 8-mers | 0.0219 % of ANNNNAAN 8-mers | 0.0164 % of ANNNNAAN 8-mers | 0.0289 % of ANNNNAAN 8-mers |
| AAAGGAAG | 0.0561 % of ANNNNAAN 8-mers | 0.061 % of ANNNNAAN 8-mers | 0.0675 % of ANNNNAAN 8-mers | 0.0702 % of ANNNNAAN 8-mers |
| AGTTCAAC | 0.0229 % of ANNNNAAN 8-mers | 0.0173 % of ANNNNAAN 8-mers | 0.0246 % of ANNNNAAN 8-mers | 0.0173 % of ANNNNAAN 8-mers |
| AGTGTAAG | 0.032 % of ANNNNAAN 8-mers | 0.0443 % of ANNNNAAN 8-mers | 0.0406 % of ANNNNAAN 8-mers | 0.0421 % of ANNNNAAN 8-mers |
| ACGATAAC | 0.0252 % of ANNNNAAN 8-mers | 0.0293 % of ANNNNAAN 8-mers | 0.0191 % of ANNNNAAN 8-mers | 0.0264 % of ANNNNAAN 8-mers |
| ACATTAAT | 0.165 % of ANNNNAAN 8-mers | 0.215 % of ANNNNAAN 8-mers | 0.0777 % of ANNNNAAN 8-mers | 0.102 % of ANNNNAAN 8-mers |
| ACGCAAAT | 0.564 % of ANNNNAAN 8-mers | 0.409 % of ANNNNAAN 8-mers | 1.27 % of ANNNNAAN 8-mers | 1.38 % of ANNNNAAN 8-mers |
| AGTGAAAT | 0.138 % of ANNNNAAN 8-mers | 0.124 % of ANNNNAAN 8-mers | 0.196 % of ANNNNAAN 8-mers | 0.121 % of ANNNNAAN 8-mers |
| AGAGGAAT | 0.0828 % of ANNNNAAN 8-mers | 0.115 % of ANNNNAAN 8-mers | 0.0652 % of ANNNNAAN 8-mers | 0.0859 % of ANNNNAAN 8-mers |
| AATAAAAC | 0.0751 % of ANNNNAAN 8-mers | 0.0967 % of ANNNNAAN 8-mers | 0.0757 % of ANNNNAAN 8-mers | 0.0726 % of ANNNNAAN 8-mers |
| AGAAGAAC | 0.0191 % of ANNNNAAN 8-mers | 0.0288 % of ANNNNAAN 8-mers | 0.0176 % of ANNNNAAN 8-mers | 0.0256 % of ANNNNAAN 8-mers |
| AAACCAAT | 0.0336 % of ANNNNAAN 8-mers | 0.0265 % of ANNNNAAN 8-mers | 0.0437 % of ANNNNAAN 8-mers | 0.0347 % of ANNNNAAN 8-mers |
| ATCCCAAG | 0.0172 % of ANNNNAAN 8-mers | 0.0167 % of ANNNNAAN 8-mers | 0.0246 % of ANNNNAAN 8-mers | 0.0198 % of ANNNNAAN 8-mers |
| AGCTAAAG | 0.0278 % of ANNNNAAN 8-mers | 0.0282 % of ANNNNAAN 8-mers | 0.0289 % of ANNNNAAN 8-mers | 0.0256 % of ANNNNAAN 8-mers |
| AGTACAAA | 0.0336 % of ANNNNAAN 8-mers | 0.0328 % of ANNNNAAN 8-mers | 0.0375 % of ANNNNAAN 8-mers | 0.0446 % of ANNNNAAN 8-mers |
| AGGGAAAT | 0.549 % of ANNNNAAN 8-mers | 0.365 % of ANNNNAAN 8-mers | 0.963 % of ANNNNAAN 8-mers | 0.713 % of ANNNNAAN 8-mers |
| AACGAAAT | 0.0744 % of ANNNNAAN 8-mers | 0.0783 % of ANNNNAAN 8-mers | 0.0675 % of ANNNNAAN 8-mers | 0.0636 % of ANNNNAAN 8-mers |
| AAGGAAAT | 0.199 % of ANNNNAAN 8-mers | 0.157 % of ANNNNAAN 8-mers | 0.288 % of ANNNNAAN 8-mers | 0.171 % of ANNNNAAN 8-mers |
